The values that follow come from PubChem BioAssay (Tox21).

“And” between values parts separate entries of the source, which are not always exact repeats. Equal values may be shown once. Unmarked numbers belong to inactive results. Inconclusive results are not listed. The source made the active and inactive calls. The call rests on the fitted dose curve; in most records, active means well fitted curve in the direction sought with a large enough effect in the repeat runs; inconclusive means weak or mixed curves; inactive means no such curve, though single readings can be large; an effect the other way counts as inactive or inconclusive.
Further: nearly all actives have a fitted effect of over 50% in size.
On the % scale 0 is the no-effect control and ±100 the full control effect; potency means the concentration at half of the fitted maximal effect.

One assay is described as follows: qHTS RealTime-Glo MT Cell Viability Assay in HEK293 cells - 32 hour (AID 1224868). On activity change, negative = cytotoxic: top concentration of the series differs between compounds. Conditions: RealTime-Glo luminescence; series mostly up to 76.8 µM; activity change, negative = cytotoxic: at the top concentration. The method in brief:
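Assay medium contained NanoLuc luciferase plus cell-permeant prosubstrate, added with HEK293 cells at 600 cells/well. After 5 h at 37 C/5% CO2 compounds were added; plates stayed at 37 C for 40 h with serial luminescence reads.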
(Quantitative high-throughput screening tests each substance at several concentrations.)
In the case of `CCC[CH2][Sn]([CH2]CCC)([O]C(C)=O)[O]C(C)=O`, the Potency is 0.0783 µM (active).

For `[F][Sn]([c]1ccccc1)([c]1ccccc1)[c]1ccccc1`, the Potency is 0.436 µM (active).

As for `CC(=O)[O-].CC(=O)[O-].O.O.[Zn+2]`, the “activity change, negative = cytotoxic” value was -0.749%.

With `CO/N=C(\C(=O)OC)c1ccccc1CO/N=C(\C)c1cccc(C(F)(F)F)c1`, the Potency was 12.3 µM (active).

Turning to `CNC(=O)/C=C(\C)OP(=O)(OC)OC`, the “activity change, negative = cytotoxic” value was 9.38%.

As for `Nc1nc(N)c(N)c(N)n1`, the “activity change, negative = cytotoxic” value is 8.67%.

Take `Nc1ccccc1-c1ccccc1`: the “activity change, negative = cytotoxic” value is -11.4%.

Consider `O=S(=O)(NS(=O)(=O)C(F)(F)F)C(F)(F)F`, for which the Potency was 1.94 µM (active).

Turning to `CCC(C)Nc1c([N+](=O)[O-])cc(C(C)(C)C)cc1[N+](=O)[O-]` (stereo not drawn), the “activity change, negative = cytotoxic” value was -14.2%.

As to `O=C(N[C@H]1N=C(c2ccccc2F)c2cccc3c2N(CC3)C1=O)c1cc2ccccc2[nH]1`, the “activity change, negative = cytotoxic” value is 0.834% [at 35.3 µM].

Turning to `c1ccc2nc(N3CCNCC3)ccc2c1`, the “activity change, negative = cytotoxic” value is -14.5% [at 35.3 µM].

Consider `C[C@H]1[C@H](c2ccc(Cl)cc2)SC(=O)N1C(=O)NC1CCCCC1`, for which the Potency is 49 µM (active).

As to `Clc1ccc(C(c2ccc(Cl)cc2)C(Cl)Cl)cc1`, the Potency is 49.8 µM (active) and 43.6 µM (active).

`CC1=C2C[C@H]3[C@@H](CC=C4C[C@@H](O)CC[C@@]43C)[C@@H]2CC[C@]12O[C@@H]1C[C@H](C)CN[C@H]1[C@H]2C`: the Potency is 16.9 µM (active).

As to `Cc1c([N+](=O)[O-])c(C)c([N+](=O)[O-])c(C(C)(C)C)c1[N+](=O)[O-]`, the “activity change, negative = cytotoxic” value was -17.7%.

For `CCOC(=O)Cc1ccccc1`, the “activity change, negative = cytotoxic” value is 16.6%.

Consider `CCC(OC(C)=O)C(CC(C)NC)(c1ccccc1)c1ccccc1` (stereo not drawn), for which the Potency is 55.4 µM (active).

With `CCC(C)c1cccc(C(C)CC)c1O` (stereo not drawn), the “activity change, negative = cytotoxic” value was -14.5%.

For `Oc1ccc2[nH]cc(CCCCN3CC=C(c4ccccc4)CC3)c2c1`, the Potency is 23.9 µM (active).

Consider `CC1CN1` (stereo not drawn), for which the “activity change, negative = cytotoxic” value is 5.39%.

Consider `CC(=O)[O][Sn]([c]1ccccc1)([c]1ccccc1)[c]1ccccc1`, for which the Potency was 0.0389 µM (active).

Take `C[C@]12CC[C@H]3[C@@H](CCC4=CC(=O)CC[C@@H]43)[C@@H]1CC[C@@H]2OC(=O)CCc1ccco1`: the “activity change, negative = cytotoxic” value is -10.5% [at 35.3 µM].

As to `O.O.O.O.O.O.O.O=S(=O)([O-])[O-].[Co+2]`, the “activity change, negative = cytotoxic” value was 8.84%.

In the case of `O=[N+]([O-])C(Br)Br`, the Potency is 55 µM (active).

As for `CCCCCCC[CH2][Sn]([Cl])([Cl])[CH2]CCCCCCC`, the “activity change, negative = cytotoxic” value was 0.486%.

Consider `S=C=NCCc1ccccc1`, for which the Potency was 49.1 µM (active).

`Cc1c([N+](=O)[O-])cc2c(c1[N+](=O)[O-])C(C)(C)CC2(C)C`: the “activity change, negative = cytotoxic” value was 12.6%.

`COP(=S)(NC(C)C)Oc1ccc(C)cc1[N+](=O)[O-]` (stereo not drawn): the “activity change, negative = cytotoxic” value was -22.1%.

On to `CCCCCCCc1ccc(O)cc1`, for which the Potency is 19.5 µM (active).

For the compound `COC(=O)N(OC)c1ccccc1COc1ccn(-c2ccc(Cl)cc2)n1`, the Potency was 21.9 µM (active).

On to `O=[N+]([O-])c1ccc(Cl)c(Cl)c1Cl`, for which the “activity change, negative = cytotoxic” value is -5.97%.

As for `CN1CCc2cc3c(cc2C1O)OCO3` (stereo not drawn), the “activity change, negative = cytotoxic” value was 1.83%.

Turning to `ClC(Cl)C(Cl)(Cl)Cl`, the “activity change, negative = cytotoxic” value is 2.29%.

The next assay can be described thus: A CellTox Green Cytotoxicity Assay to monitor cytotoxicity in HEK293 cells - 0 hour (AID 1224869). Conditions: CellTox Green fluorescence; series mostly up to 76.8 µM; cytotoxicity: at the top concentration. An outline of the steps: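 Seeding of HEK293 cells together with cytotoxicity dye preceded a 5 h incubation at 37 C/5% CO2. Test compounds in DMSO were then added and fluorescence monitored across 40 h.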
Take `CCC[CH2][Sn]([CH2]CCC)([O]C(C)=O)[O]C(C)=O`: the “cytotoxicity” value was 9%.

On to `[F][Sn]([c]1ccccc1)([c]1ccccc1)[c]1ccccc1`, for which the “cytotoxicity” value is -6.03%.

Consider `CC(=O)[O-].CC(=O)[O-].O.O.[Zn+2]`, for which the “cytotoxicity” value was -0.171%.

Consider `CO/N=C(\C(=O)OC)c1ccccc1CO/N=C(\C)c1cccc(C(F)(F)F)c1`, for which the “cytotoxicity” value is 7.21%.

With `CNC(=O)/C=C(\C)OP(=O)(OC)OC`, the “cytotoxicity” value is -0.0725%.

Consider `Nc1nc(N)c(N)c(N)n1`, for which the Potency was 49.2 µM (active).

In the case of `Nc1ccccc1-c1ccccc1`, the “cytotoxicity” value was -0.0408%.

As for `O.O.O.O=C([O-])[C@H]([O-])[C@@H]([O-])C(=O)[O-].O=C([O-])[C@H]([O-])[C@@H]([O-])C(=O)[O-].[K+].[K+].[Sb+3].[Sb+3]`, the “cytotoxicity” value is -6.4%.

Turning to `O=S(=O)(NS(=O)(=O)C(F)(F)F)C(F)(F)F`, the “cytotoxicity” value was 0.339%.

Regarding `O=C(NC(=O)c1ccccc1Cl)Nc1ccc(OC(F)(F)F)cc1`, the “cytotoxicity” value is -1.31%.

For `CCC(C)Nc1c([N+](=O)[O-])cc(C(C)(C)C)cc1[N+](=O)[O-]` (stereo not drawn), the “cytotoxicity” value was -0.528%.

Turning to `O=C(N[C@H]1N=C(c2ccccc2F)c2cccc3c2N(CC3)C1=O)c1cc2ccccc2[nH]1`, the “cytotoxicity” value was -0.461% [at 35.3 µM].

In the case of `c1ccc2nc(N3CCNCC3)ccc2c1`, the “cytotoxicity” value was 2.2% [at 35.3 µM].

Regarding `C[C@H]1[C@H](c2ccc(Cl)cc2)SC(=O)N1C(=O)NC1CCCCC1`, the “cytotoxicity” value is 1.46%.

`CC(C)(C)c1ccc(OP(=O)(Oc2ccccc2)Oc2ccccc2)cc1`: the “cytotoxicity” value was -4.82%.

As for `Clc1ccc(C(c2ccc(Cl)cc2)C(Cl)Cl)cc1`, the Potency result was “inactive”.

As to `CC1=C2C[C@H]3[C@@H](CC=C4C[C@@H](O)CC[C@@]43C)[C@@H]2CC[C@]12O[C@@H]1C[C@H](C)CN[C@H]1[C@H]2C`, the “cytotoxicity” value is 2.13% [at 35.3 µM].

In the case of `Oc1cccc(Cl)c1Cl`, the “cytotoxicity” value was -0.748%.

As to `Cc1c([N+](=O)[O-])c(C)c([N+](=O)[O-])c(C(C)(C)C)c1[N+](=O)[O-]`, the “cytotoxicity” value was -0.962%.

Take `CCOC(=O)Cc1ccccc1`: the “cytotoxicity” value is 0.442%.

Turning to `CCC(OC(C)=O)C(CC(C)NC)(c1ccccc1)c1ccccc1` (stereo not drawn), the “cytotoxicity” value was 0.134%.

On to `CCC(C)c1cccc(C(C)CC)c1O` (stereo not drawn), for which the “cytotoxicity” value is -0.381%.

Consider `Nc1ccc(N=Nc2ccccc2)cc1`, for which the “cytotoxicity” value was -2.02%.

`Oc1ccc2[nH]cc(CCCCN3CC=C(c4ccccc4)CC3)c2c1`: the “cytotoxicity” value is 13.1% [at 35.3 µM].

Turning to `CC1CN1` (stereo not drawn), the “cytotoxicity” value was 3.14%.

Turning to `CC(=O)[O][Sn]([c]1ccccc1)([c]1ccccc1)[c]1ccccc1`, the “cytotoxicity” value was 3.56%.

For the compound `C[C@]12CC[C@H]3[C@@H](CCC4=CC(=O)CC[C@@H]43)[C@@H]1CC[C@@H]2OC(=O)CCc1ccco1`, the “cytotoxicity” value was -7.14% [at 35.3 µM].

Take `O.O.O.O.O.O.O.O=S(=O)([O-])[O-].[Co+2]`: the “cytotoxicity” value is -8.13%.

`CC(C)N(C(=O)CCl)c1ccccc1`: the Potency result was “inactive”.

As to `O=[N+]([O-])C(Br)Br`, the “cytotoxicity” value was -10.7%.

Turning to `CCCCCCC[CH2][Sn]([Cl])([Cl])[CH2]CCCCCCC`, the “cytotoxicity” value is -3.57%.

With `S=C=NCCc1ccccc1`, the “cytotoxicity” value was -2.86%.

On to `Cc1c([N+](=O)[O-])cc2c(c1[N+](=O)[O-])C(C)(C)CC2(C)C`, for which the “cytotoxicity” value was 6.3%.

In the case of `COP(=S)(NC(C)C)Oc1ccc(C)cc1[N+](=O)[O-]` (stereo not drawn), the “cytotoxicity” value was -2.89%.

`CCCCCCCc1ccc(O)cc1`: the “cytotoxicity” value was -12.7%.

Turning to `COC(=O)N(OC)c1ccccc1COc1ccn(-c2ccc(Cl)cc2)n1`, the “cytotoxicity” value was 3.99%.

For the compound `O=[N+]([O-])c1ccc(Cl)c(Cl)c1Cl`, the “cytotoxicity” value is 0.248%.

Regarding `CO/N=C(/C1=NOCCO1)c1ccccc1Oc1ncnc(Oc2ccccc2Cl)c1F`, the “cytotoxicity” value was 4.14%.

Regarding `CN1CCc2cc3c(cc2C1O)OCO3` (stereo not drawn), the “cytotoxicity” value is -0.948%.

Regarding `ClC(Cl)C(Cl)(Cl)Cl`, the “cytotoxicity” value was -0.614%.
